# Records with an inconclusive call do not appear. Active and inactive are the calls of the source. The call rests on the fitted dose curve; in most records, active means well fitted inhibition curve with a large enough effect; inconclusive means small, poorly fitted or top-dose-only effect; inactive means no such curve, though single readings can be large or run the other way.
# Tested on: Zika virus NS2B-NS3 protease (linked)
# Test: Optimization screen NINDS Rhodamine qHTS for Zika virus inhibitors: Linked NS2B-NS3 protease assay
# Settings: fluorogenic rhodamine substrate; series mostly up to 105 µM
# Text: Avindra Nath, Ph.D., National Institute of Neurological Disorders and Stroke (NINDS), Bethesda, MD
# Radhakrishnan Padmanabhan, Ph.D., Georgetown University (GU), Washington D.C.
# Zika Virus causes congenital defects, including microcephaly and is associated with Guillain-Barre syndrome, eningoencephalitis and myelitis in infected adult. […] Using a target-based approach, we hope to establish a screening paradigm to uncover novel, cell-active NS2B-NS3 protease (Zika Virus) specific inhibitors from NCATS' collection of small molecules using qHTS.
# Four assay panel was created to identify potential Zika Virus inhibitors. Namely, (1) GU unlinked NS2B-NS3 AMC tagged protease qHTS, (2) GU unlinked NS2B-NS3 Rhodamine tagged protease qHTS, (3) NINDS linked NS2B-NS3 AMC tagged protease qHTS, (4) NINDS linked NS2B-NS3 Rhodamine tagged protease qHTS. Active compounds were re-acquired and re-screened to confirm inhibition. Inhibitors were further screened against various confirmatory and counterscreens in dose response format.
# Early Translation Branch (ETB)
# National Center for Advancing Translational Sciences (NCATS), Rockville, MD
# National Institute of Health (NIH), Bethesda, Maryland
# For the linked assay, Nath lab (NINDS) provided the purified linked NS2B-NS3 protease which is consists of hydrophilic domain of NS2B linked to the NS3 protease domain by a flexible (-GGGGSGGGG-) linker. Control compound aprotinin is obtained from Thermo Scientific (#78432; Waltham, Massachusetts). Rhodamine110 substrate ([N-Cbz]-Nle-Lys-Arg-Arg-Rhod110-Arg-Arg-Lys-Nle-[N-Cbz]) was purchased from either Genscript or Bachem.
# 1536-well Protease (Rhodamine110 Substrate) Assay:
# Briefly, 3 microL of enzyme (25 nM final concentration), in assay buffer (10 mM Tris-HCl pH 8.0 with 0.01% Tween 20) were dispensed into a 1,536-well solid-bottom black plate (Greiner Bio One, Monroe, NC). Twenty-three nL of compounds (final concentration range 7.28 nM to 114 microM) or control Aprotinin (final concentration range 3.47 nM to 114 microM) were transferred via Wako Pin-tool (Wako Automation, Richmond, VA). Samples were incubated (room temperature, protected from light) for 15 minutes followed by a 1 microL Rhodamine110 substrate addition (1.5 microM final concentration). Plates were then immediately read on a ViewLux High-throughput CCD imager (PerkinElmer, Waltham, MA) equipped with FITC fluorescence optics (480(20) nm excitation, 540(25) nm emission), then incubated (room temperature, protected from light) for 15 minutes (~15% conversion). The change in fluorescence intensity over the 15-minute reaction period was normalized against no-inhibitor and no-enzyme controls and the resulting percent inhibition data were fitted to a 4-parameter Hill equation. Aprotinin was used as intraplate control.
row,Compound,outcome
1,C[C@H]1O[C@@H](O[C@H]2[C@@H](O)C[C@H](O[C@H]3[C@@H](O)C[C@H](O[C@H]4CC[C@]5(C)C6CC[C@]7(C)[C@@H](C8=CC(=O)OC8)CC[C@]7(O)C6CC[C@@H]5C4)O[C@@H]3C)O[C@@H]2C)C[C@H](O)[C@@H]1O (stereo not given in full),inactive
2,C=CCN1CCC2(C)c3cc(O)ccc3CC1C2C (stereo not given),inactive
3,CN1CC[C@@]23CCCCC2C1Cc1ccc(O)cc13 (stereo not given in full),inactive
4,CO[C@H]1[C@@H](O)CC(OC2[C@@H](O)CC(OC3[C@@H](O)C[C@H](OC4CC[C@@]5(C)C(CCC6C5CC(O)[C@]5(C)[C@H](C7=CC(=O)OC7)CCC65O)C4)O[C@@H]3C)O[C@@H]2C)O[C@@H]1C (stereo not given in full),inactive
5,C[C@H]1O[C@@H](O[C@H]2[C@@H](O)C[C@H](O[C@H]3[C@@H](O)C[C@H](O[C@H]4CC[C@@]5(C)[C@H](CC[C@@H]6[C@@H]5CC[C@]5(C)[C@@H](C7=CC(=O)OC7)CC[C@]65O)C4)O[C@@H]3C)O[C@@H]2C)C[C@H](O)[C@@H]1O,inactive
6,C[C@@H]1[C@@H]2Cc3ccc(O)cc3[C@@]1(C)CCN2CC1CC1,inactive
7,CC(C)OC(=O)Nc1ccccc1,inactive
8,COC1C(O)C(C)O[C@@H](OC2CC[C@@]3(C)C4CC[C@]5(C)C(C6=CC(=O)OC6)CC[C@@]5(O)C4CC[C@@H]3C2)C1O (stereo not given in full),inactive
9,Cc1ccc2c(c1)[C@]13CCCC[C@@H]1[C@H](C2)N(C)CC3,inactive
10,C[C@@H]1[C@@H]2Cc3ccc(O)cc3[C@@]1(C)CCN2CCc1ccccc1,inactive
11,C[C@@H]1O[C@@H](O[C@H]2C[C@@H](O)[C@]3(CO)C4C(CC[C@]3(O)C2)[C@@]2(O)CC[C@H](C3=CC(=O)OC3)[C@@]2(C)C[C@H]4O)[C@H](O)[C@H](O)[C@H]1O (stereo not given in full),inactive
12,CN1CC[C@@]23CCCC[C@@H]2[C@@H]1Cc1ccc(O)cc13,inactive
13,C[C@H]1O[C@@H](O[C@H]2[C@@H](O)C[C@@H](O[C@H]3[C@@H](O)C[C@H](O[C@H]4CC[C@@]5(C)[C@H](CC[C@@H]6[C@@H]5CC[C@]5(C)[C@@H](C7=CC(=O)OC7)CC[C@]65O)C4)O[C@@H]3C)O[C@@H]2C)C[C@H](O)[C@@H]1O,inactive
14,C=CCN1CC[C@]23CCCCC2[C@H]1Cc1ccc(O)cc13 (stereo not given in full),inactive
15,CC[C@H](C)[C@H]1O[C@]2(C=C[C@@H]1C)C[C@@H]1C[C@@H](C/C=C(\C)[C@@H](O[C@H]3C[C@H](OC)[C@@H](O[C@H]4C[C@H](OC)[C@@H](O)[C@H](C)O4)[C@H](C)O3)[C@@H](C)/C=C/C=C3\CO[C@@H]4[C@H](O)C(C)=C[C@@H](C(=O)O1)[C@]34O)O2,inactive
16,C[C@@H]1O[C@@H](O[C@H]2C[C@@H](O)[C@]3(CO)[C@H]4[C@H](O)C[C@]5(C)[C@@H](C6=CC(=O)OC6)CC[C@]5(O)[C@@H]4CC[C@]3(O)C2)[C@H](O)[C@H](O)[C@H]1O,inactive
17,CC1OC(O[C@H]2C[C@@H](O)[C@]3(CO)[C@H]4[C@H](O)C[C@]5(C)[C@@H](C6=CC(=O)OC6)CC[C@]5(O)[C@@H]4CC[C@]3(O)C2)C(O)C(O)C1O (stereo not given in full),inactive
18,CC1O[C@@H](O[C@@H]2C(O)C[C@H](O[C@@H]3C(O)C[C@@H](OC4CC[C@@]5(C)C6CC[C@]7(C)C(C8=CC(=O)OC8)CC[C@@]7(O)C6CC[C@@H]5C4)OC3C)OC2C)CC(O)[C@H]1O (stereo not given in full),inactive
19,CC(C)=CCN1CC[C@@]2(C)c3cc(O)ccc3C[C@@H]1[C@@H]2C,inactive
20,C=CCN1CCC2(C)c3cc(O)ccc3C[C@H]1[C@H]2C,inactive

# — PubChem BioAssay AID1347155 (National Center for Advancing Translational Sciences (NCATS), 2019)
